Assay results: the OligoGym collection

Target: ATP8A2
Assay: pooled miR-30 sensor sort-seq; sequence = guide strand
Details: shRNA
Also: reference of the scale not given here.

Row | Sequence | sensor-assay potency score (higher = more potent)
1 | TCAATGTTCTTCAACAGCCTGG | -0.00859
2 | TTCCTGACTAACAGCTCCGTGT | -0.616
3 | TTGATCTCTTGAGAGGCGCTTT | -0.359
4 | TAATACATATCTGTGTCCCAGT | -0.374
5 | TTCAACATAACACATTGCCTGA | -0.505

Target: ATP8B3
Assay: as above
Details: shRNA

Row | Sequence | sensor-assay potency score (higher = more potent)
6 | TAAATGACCAGTCCATAGCAGG | -1.07
7 | TTTTTGTGTCAAAACCAGCATA | -0.74
8 | TTGGTCAACAGCAACTTCTCAG | -0.358
9 | TTGACTGAGAAACCGAAGCCGA | -0.857
10 | TTGGTCTTGTATTTCTTCCTTT | -0.502
11 | TTTCTTGTCATTCCATTCCAGG | -1.26
12 | TTCTCTGACAGCAGCTCGCAGG | -0.893
13 | TTCTTTGACTGAGAAACCGAAG | -1.15
14 | TAGTACATCTGCACGTCCCAGT | 0.127
15 | TAGAAGTTGTACTTGGCCGTGC | 1.18
16 | TAATTTTTGTGTCAAAACCAGC | -1.1
17 | TTTGATGTTGCTCTTCTTGAGA | -0.55

Target: AVPR1B
Assay: as above
Details: shRNA

Row | Sequence | sensor-assay potency score (higher = more potent)
18 | TGTGTCTTGACTTTTAGGTTTT | -1.08
19 | TTTTAGGTTTTTACAGATCTCA | -0.253
20 | TTCTTGTCCCACACGGACCACA | -1.03
21 | TAGGTTTTTACAGATCTCATGG | 0.26
22 | TTAGGTTTTTACAGATCTCATG | -1.16
23 | ATCAGGGGCATTCTTGTCCCAC | -1.06
24 | ATCTGGACACTGAAGAAGGGAG | -1.3
25 | TTTTTACAGATCTCATGGCAGA | -0.895
26 | TTCACTGTTCGGATCTTGGCCC | 0.0628
27 | TTGGTGGAATCTTCATCAGGGG | -0.225
28 | TGACAGACAGCCAGGTAGCGGT | -1.51
29 | TTGACTTTTAGGTTTTTACAGA | -0.906
30 | TTGAAGCCCATGTAGATCCAGG | -0.752
31 | TTGGCCAGCTCCTCATCCCGGC | -0.765
32 | TTGGTGACTCTTCAGGCCTGGG | -0.954
33 | TCTGCCAGCTCCAAGTCCCTTG | -1.14
34 | TGGTGGAATCTTCATCAGGGGC | -1.82
35 | TAGGTGGAGGCAAACATGCTGA | -0.677
36 | AAACATGCTGAGCACCTGCAGG | -1.16
37 | AAGATAGCCAGGGTGGTCCAGG | -1.04
38 | TTTAGGTTTTTACAGATCTCAT | -1.13
39 | TTTACAGATCTCATGGCAGATG | -1.02
40 | ATCTTCACTGTTCGGATCTTGG | -1.06
